Reference: paper PMC5540273 (PLoS ONE, 2017)

Experiments:
Settings in all cases: concentration: 1 μM, replicates: in singlicate; n = 1
CAMK1 = system: CAMK1
CAMK2A = system: CAMK2A
CAMK2B = system: CAMK2B
CAMK2D = system: CAMK2D
CAMK2G = system: CAMK2G
CAMK4 = system: CAMK4
CAMKK1 = system: CAMKK1
CAMKK2 = system: CAMKK2
CASK = system: CASK
CDC2L1 = system: T1, CDC2L1
T1 construct: gene CDK11B

CDC2L2 = system: CDC2L2
CDC2L5 = system: T2, CDC2L5
T2 construct: gene CDK13

CDK11 = system: T3, CDK11
T3 construct: gene CDK19

CDK2 = system: CDK2
CDK3 = system: CDK3
CDK4-cyclinD1 = system: CDK4-cyclinD1
CDK4-cyclinD3 = system: CDK4-cyclinD3
CDK4 = system: CDK4
CDK5 = system: CDK5
CDK7 = system: CDK7
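Also: KINOMEscan kinase panel screen.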

SMILES	%Inh (CAMK1) [%]	%Inh (CAMK2A) [%]	%Inh (CAMK2B) [%]	%Inh (CAMK2D) [%]	%Inh (CAMK2G) [%]	%Inh (CAMK4) [%]	%Inh (CAMKK1) [%]	%Inh (CAMKK2) [%]	%Inh (CASK) [%]	%Inh (CDC2L1) [%]	%Inh (CDC2L2) [%]	%Inh (CDC2L5) [%]	%Inh (CDK11) [%]	%Inh (CDK2) [%]	%Inh (CDK3) [%]	%Inh (CDK4-cyclinD1) [%]	%Inh (CDK4-cyclinD3) [%]	%Inh (CDK4) [%]	%Inh (CDK5) [%]	%Inh (CDK7) [%]
CN(C)CCOc1ccc(-c2cc(-c3ccc(Cl)c(O)c3)c(-c3ccncc3)[nH]2)cc1.Cl.Cl [SB-684387]	24	0	0	13	19	0	25	21	17	0	14	0	6	0	0	9	15	39	0	21
CN(c1ccc(F)c(NC(=O)c2cccc(OC(C)(C)C#N)c2Cl)c1)c1ccc2nc(NC(=O)C3CC3)sc2n1	0	1	0	0	8	0	10	0	0	0	0	0	0	0	1	4	7	12	0	24
Cc1cccc(Nc2nc(NCCN)ncc2C(N)=O)c1 [GSK1292139]	59	0	0	14	27	0	18	28	13	0	18	0	0	0	5	0	6	35	0	24
CCNc1nccc(-c2c(-c3ccc(F)cc3)ncn2C2CCN(C)CC2)n1	0	18	0	16	8	0	12	9	0	7	16	0	19	0	0	0	0	0	0	0
COc1cc(Nc2ccnc3cc(-c4ccncc4)ccc23)cc(OC)c1OC.Cl [GW494610]	20	0	0	0	7	0	7	0	15	0	0	0	2	1	1	39	0	27	0	0
Cc1ccc(O)cc1Nc1ccnc2ccc(C(C)(C)C)cc12 [GW856805]	45	7	10	18	22	0	3	26	25	12	15	36	21	7	0	12	24	25	0	42
COc1cc(Nc2nccc(N3CCC(NS(=O)(=O)c4ccc(NC(C)=O)cc4)CC3)n2)cc(OC)c1OC [GSK1379825]	37	0	0	7	12	0	23	8	19	0	0	0	0	0	7	16	0	0	0	0
Cc1ccc(Nc2ccnc(Nc3ccc(C)c(F)c3)n2)cc1O.Cl [GW582868]	1	96.6	95.3	0	0	0	0	0	13	0	0	0	6	0	0	0	5	0	0	0
CN1CCN(Cc2ccc(NC(=O)Nc3ccc(N(C)c4ccnc(Nc5ccc(CS(C)(=O)=O)cc5)n4)cc3)cc2)CC1.Cl [GW827654]	28	0	0	9	15	0	95.4	28	3	33	38	99.8	60	16	0	50	97.8	65	58	53
Cl.O=C(Nc1ccc(Oc2ccc3[nH]c(NC(=O)c4ccco4)nc3c2)cc1)Nc1cc(C(F)(F)F)ccc1F [GW683134]	0	0	0	0	0	0	0	0	50	0	1	0	88	0	9	0	0	4	0	78
O=C(Nc1n[nH]c2nc(-c3ccccc3)ccc12)C1CC1 [SB-708999]	3	0	0	100	17	0	6	13	14	0	0	27	0	45	35	61	0	12	2	10
N#Cc1cnc2cc(-c3cnc(CNCCN4CCOCC4)s3)ccc2c1Nc1ccc(Oc2ccccc2)cc1 [GW664114]	22	0	0	21	0	0	48	3	15	0	6	0	0	0	7	0	4	10	0	15
CN(C)c1ncnc2nc[nH]c12 [SKF-31736]	0	12	0	29	29	0	15	25	41	0	0	11	0	0	17	0	0	25	0	0
CCn1cnc2c(NCc3ccccc3)ncnc21 [SKF-96418]	0	0	0	0	0	7	0	1	25	0	0	10	0	0	0	0	0	8	0	0
CCNC(=O)/C=C/c1n[nH]c2cc(Sc3ccccc3C(=O)NC)ccc12	7	0	0	17	27	0	10	33	40	10	0	9	10	0	39	0	0	1	41	23
CC(C)NCC(Cc1ccccc1)NC(=O)c1cc(Br)c(-c2ccnc3[nH]ccc23)s1.Cl.Cl (centres unmarked) [GSK1383281]	34	0	0	15	15	29	33	19	0	0	39	0	31	0	0	0	0	0	0	16
